Measured values reported in PubChem BioAssay AID1794842 (National Center for Advancing Translational Sciences (NCATS), 2023).
Among all 2,800 compounds or so, fewer than 10 were called active. Calls follow the shape of the dose curve; as a rule, active = well fitted curve in the direction sought with a large enough effect; inconclusive = small, poorly fitted or top-dose-only effect, or another doubt; inactive = no such curve, though single readings can be large or run the other way. These entries were drawn from the full list.

Biological target: Metallo-beta-lactamase type 2 (Klebsiella pneumoniae) (UniProt C7C422)
Sequence (C7C422 whole entry, looked up): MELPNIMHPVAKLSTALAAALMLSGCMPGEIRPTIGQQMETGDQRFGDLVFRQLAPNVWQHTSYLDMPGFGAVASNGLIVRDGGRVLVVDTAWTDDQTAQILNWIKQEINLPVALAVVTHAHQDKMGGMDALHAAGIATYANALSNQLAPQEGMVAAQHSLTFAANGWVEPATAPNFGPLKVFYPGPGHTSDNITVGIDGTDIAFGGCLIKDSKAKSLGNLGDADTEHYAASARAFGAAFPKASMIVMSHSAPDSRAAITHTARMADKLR
Assay: qHTS to identify inhibitors of the New Delhi Metallo-beta-lactamase (NDM): Meropenem screen against the machine-based learning selections. Also: % of control where 0% means no effect.
Conditions: Purified NDM-1, meropenem hydrolysis, absorbance 300 nm; series mostly up to 38.4 µM; activity change, negative = inhibition: at the top concentration
Description: Assay Submitter (PI): James Inglese Ph.D., Patricia Dranchak Ph.D., Mahesh Aitha Ph.D. Assay Development and Screening Technology Laboratory (ADST) National Center for Advancing Translational Sciences (NCATS), Rockville, MD National Institute of Health (NIH), Bethesda, Maryland The metallo-beta-lactamases (MBL) are a main antibiotic resistance mechanism evolved by bacteria. There is an urgent clinical need for MBL inhibitors to mitigate this growing threat. To support a machine-based learning study, qHTS has been used to experimentally test inhibitors identified by prediction tools.
PROTOCOL TABLE (as described by Inglese et al., 2007) SEQUENCE No. (e.g., 1, 2, 3, etc.); […] (e.g., enzyme, Incubation, Reagent, etc.); VALUE; DESCRIPTION Primary Screen 1; NDM-1; 4 uL of 3 nM enzyme [2 nM final] in 50 mM HEPES (pH 7.0), 1 uM […], 0.01% Tween20; Use BioRaptr to dispense into two sets of Aurora black, clear bottom high base 1536-well plates 2; Compounds; 23 nL; Use Pin Tool (Wako) to transfer DMSO control and library compounds in DMSO 3; Incubate; >30 min 4a; Reagent; 2 uL of 50 uM nitrocefin [16.7 uM final] to one set of assay plates 4b; Reagent; 2 uL of 150 uM meropenem [50 uM final] to second set of assay plates 5a; Incubate; 15 min 5b; Incubate; 30 min 6a; Detector; Absorbance at 485 nm (bandwidth = 5 nm, 25 flashes/well) on Tecan Infinity 6b; Detector; Absorbance at 300 nm (bandwidth = 5 nm, 25 flashes/well) on Tecan Infinity NOTES (numbers refer to sequence above) 1; Column 1 of each plate received assay buffer without enzyme and columns 2-48 received enzyme for a final assay concentration of 2 nM. 2; Control plate contained DMSO in columns 1, 2, 3, and 4. 3; Compound interaction with enzyme. 4; Nitrocefin and meropenem substrates were prepared in the same assay buffer as step 1 for a final assay concentration of 16.7 uM and 50 uM, respectively, and added to all wells across respective sets of assay plates. 5; Default reader settings were applied for absorbance read at 485 nm (nitrocefin) or 300 nm (meropenem), bandwidth = 5 nm, 25 flashes/well. References: Inglese J, Shamu CE, Guy RK. 2007. Reporting data from high-throughput screening of small-molecule libraries. Nat Chem Biol. doi:10.1038/nchembio0807-438 Yasgar A, Shinn P, Jadhav A, Auld D, Michael S, Zheng W, Austin CP, Inglese J, Simeonov A. 2008. Compound Management for Quantitative High-Throughput Screening. J Lab Autom 13:79 - 89. doi:10.1016/j.jala.2007.12.004

Q: With `Cc1cc(-c2ccccc2)nc(CN2CC[C@@](O)(C3CCC3)[C@H](C)C2)n1` as the compound, how does the “activity change, negative = inhibition” value read?
A: The value was 1.38% (inactive).

Q: How did the “activity change, negative = inhibition” value turn out when `CCOCCN1C(=O)COC[C@@H]1[C@H](O)c1ccc(NC(=O)Cc2ccccc2)cc1` was run?
A: Its value is -0.552% [at 57.5 µM] (inactive).

Q: How did the “activity change, negative = inhibition” value turn out when `COCC(=O)N[C@H]1C[C@H]2C(=O)NC[C@@H](CCC(=O)N3CCN(c4ccccn4)CC3)N2C1` was run?
A: Its value is 5.83% (inactive).

Q: Which “activity change, negative = inhibition” value does the source give for `COc1ccc(OC)c(S(=O)(=O)N2CCCC(Cn3c(C)nc4cccnc43)C2)c1` (centres undefined) here?
A: The value was 0.467% (inactive).

Q: How did the “activity change, negative = inhibition” value turn out when `O[C@@H]1C[C@@H](c2nc(-c3ccc4c(c3)OCO4)no2)N(Cc2cc3ccccc3o2)C1` was run?
A: Its value is 3.26% [at 57.5 µM] (inactive).

Q: How did the “activity change, negative = inhibition” value turn out when `CC1=C[C@@H](CNC(=O)COCC(=O)O)[C@H](C(C)C)C[C@H]1Cc1nc2ccc(C)cc2[nH]1` was run?
A: The value was 41.1% [at 57.5 µM] (inactive).

Q: With `NCCn1cc(C(=O)NCCS(=O)(=O)N2CCCC2)nn1` as the compound, how does the “activity change, negative = inhibition” value read?
A: The value was -0.385% (inactive).

Q: For `C=CCN1CCN(C(=O)[C@@H]2Cc3c[nH]c4cccc(c34)[C@H](CC(C)C)N2)CC1`, which “activity change, negative = inhibition” value is on record?
A: The value was 4.68% [at 57.5 µM] (inactive).

Q: With `COc1ccc(-c2noc([C@@H]3C[C@H](NCc4ccc(N(C)C)cc4)CN3C)n2)cc1` as the compound, how does the “activity change, negative = inhibition” value read?
A: The value was -5.46% [at 57.5 µM] (inactive).

Q: How did the “activity change, negative = inhibition” value turn out when `COc1cc(F)cc(-c2cnc3[nH]cc(CC(=O)NCc4cccnc4)c3c2)c1` was run?
A: Its value is 1.07% [at 57.5 µM] (inactive).

Q: For `Oc1cccc(Nc2cnc3ccc(-c4ccc(F)cc4)nn23)c1`, which “activity change, negative = inhibition” value is on record?
A: Its value is 11.4% [at 57.5 µM] (inactive).

Q: For `CCc1ccc(-c2nc(C3CC(=O)N(c4ccc(C)cc4)C3)no2)cc1` (centres undefined), which “activity change, negative = inhibition” value is on record?
A: The value was 1.01% (inactive).

Q: With `COc1ccc([C@@H](NC(=O)c2ccc3cccc(F)c3n2)C2CC(O)C2)cn1` (some centres undefined) as the compound, how does the “activity change, negative = inhibition” value read?
A: The value was 3% (inactive).

Q: How did the “activity change, negative = inhibition” value turn out when `COc1ccc(Nc2cc3c(cn2)CN(CCc2ccccc2)CCN3)cc1` was run?
A: The value was -0.503% [at 57.5 µM] (inactive).

Q: Which “activity change, negative = inhibition” value does the source give for `COc1ccc(-c2noc([C@@H]3Cc4nc[nH]c4CN3C(=O)Nc3ccc(C)cc3)n2)cc1` here?
A: Its value is 7.68% [at 57.5 µM] (inactive).

Q: Which “activity change, negative = inhibition” value does the source give for `CCOC(=O)N1CCN(C(C(=O)O)c2ccc(OC)nc2OC)CC1` (centres undefined) here?
A: Its value is 29% (inactive).

Q: How did the “activity change, negative = inhibition” value turn out when `O=C(O)CCC(=O)N1Cc2[nH]cnc2C[C@H]1C(=O)NC1CCCCC1` was run?
A: The value was 13% [at 57.5 µM] (inactive).

Q: With `CO[C@H]1[C@H](NC(=O)COc2ccccc2)c2ccccc2C12CCNCC2` as the compound, how does the “activity change, negative = inhibition” value read?
A: Its value is 1.6% (inactive).

Q: How did the “activity change, negative = inhibition” value turn out when `COc1ccc(-c2cc(N3CCCC(NC(=O)c4cccn4C)C3)n[nH]2)cc1` (centres undefined) was run?
A: The value was -0.774% (inactive).

Q: Which “activity change, negative = inhibition” value does the source give for `CC1=C[C@@H](CNC(=O)c2cncnc2)[C@H](C(C)C)C[C@H]1CC(=O)N(C)Cc1ccccc1` here?
A: The value was -0.536% [at 57.5 µM] (inactive).

Q: For `CCOCC(=O)N1CCC(N2CC3CC(C2)[C@H]2CCCC(=O)N2C3)CC1` (some centres undefined), which “activity change, negative = inhibition” value is on record?
A: The value was -2.05% (inactive).

Q: Which “activity change, negative = inhibition” value does the source give for `NC(=O)c1cccc(-c2cc3c(cn2)CN(Cc2ccncc2)CCN3)c1` here?
A: The value was 0.513% [at 57.5 µM] (inactive).

Q: How did the “activity change, negative = inhibition” value turn out when `Cc1ccc(-c2noc([C@@H]3Cc4nc[nH]c4CN3Cc3ccccc3)n2)cc1` was run?
A: Its value is 51.9% [at 57.5 µM] (inactive).

Q: With `Cn1cc(-c2cnc(NC(=O)c3c[nH]c4ccccc34)c3c2CCO3)cn1` as the compound, how does the “activity change, negative = inhibition” value read?
A: The value was 6.8% [at 57.5 µM] (inactive).

Q: With `O=C(NCCc1ccc(Cl)cc1)c1nc(-c2cc(Cl)cc(Cl)c2)c2ccccn12` as the compound, how does the “activity change, negative = inhibition” value read?
A: The value was 0.233% (inactive).

Q: `CCCNC(=O)N(C1CCOCC1)C1CCN(C(=O)Nc2c(F)cccc2F)CC1` was tested. Which “activity change, negative = inhibition” value did it give?
A: Its value is -4.65% (inactive).

Q: With `O=C(Cc1c[nH]c2ncc(-c3ccsc3)cc12)NCc1cccnc1` as the compound, how does the “activity change, negative = inhibition” value read?
A: Its value is -0.817% [at 57.5 µM] (inactive).

Q: `Cc1ccccc1-c1cnc2n[nH]c(-c3ccccc3)c2n1` was tested. Which “activity change, negative = inhibition” value did it give?
A: The value was 2.04% [at 76.7 µM] (inactive).

Q: With `CC1(COc2cccnc2)COc2ccc(C(=O)Nc3ccc4[nH]ccc4c3)cc2N1` (centres undefined) as the compound, how does the “activity change, negative = inhibition” value read?
A: The value was 16.2% [at 57.5 µM] (inactive).

Q: With `O=C(NCCc1cnc[nH]1)C1CCN(C2CCCCC2)CC1` as the compound, how does the “activity change, negative = inhibition” value read?
A: Its value is 0.443% (inactive).

Q: `Cc1ccccc1NC(=O)c1cnc2c(c1)N(Cc1ccccc1)CCC2` was tested. Which “activity change, negative = inhibition” value did it give?
A: The value was 4.53% [at 57.5 µM] (inactive).

Q: `C=CCCC(CN1CCCOCC1)Oc1ccc(-c2ccccc2)nn1` (centres undefined) was tested. Which “activity change, negative = inhibition” value did it give?
A: The value was -1.94% (inactive).

Q: For `COCCc1noc(CN(C)c2cc(C(C)C)nc3ccnn23)n1`, which “activity change, negative = inhibition” value is on record?
A: The value was -1.68% (inactive).

Q: Which “activity change, negative = inhibition” value does the source give for `CCC(=O)N1CCC(Cc2nc(-c3ccccc3)n[nH]2)CC1` here?
A: Its value is 0.766% (inactive).

Q: With `Cc1cc(C(=O)N[C@H](C)c2c(-c3ccc(Cl)cc3)noc2C(=O)O)c(C)o1` as the compound, how does the “activity change, negative = inhibition” value read?
A: The value was 53.2% [at 57.5 µM] (inactive).

Q: With `CC(=O)Nc1ccc(CN2CCC(N3CCCCCC3=O)CC2)cc1` as the compound, how does the “activity change, negative = inhibition” value read?
A: Its value is 0.422% (inactive).

Q: With `CC[C@H]1CN(C(=O)C(C)(C)C)CC[C@H]1CC(=O)NCCSC` as the compound, how does the “activity change, negative = inhibition” value read?
A: Its value is 1.03% [at 57.5 µM] (inactive).

Q: For `O=c1[nH]c(-c2ccc(F)cc2)nc2c1CCN(S(=O)(=O)c1cccs1)C2`, which “activity change, negative = inhibition” value is on record?
A: Its value is 1.01% (inactive).

Q: How did the “activity change, negative = inhibition” value turn out when `O=C(O)c1cncc(N2CCC3(CC2)CNC(C(=O)O)C3)n1` (centres undefined) was run?
A: Its value is 42.7% (inactive).

Q: How did the “activity change, negative = inhibition” value turn out when `COc1cccc(CN2CCOC[C@H](Oc3cccnc3)C2)c1` was run?
A: The value was 1.48% [at 57.5 µM] (inactive).

Q: `O=C(O)[C@H]1C[C@@H](C(=O)NCc2ccccn2)CN(CC2CC2)C1` was tested. Which “activity change, negative = inhibition” value did it give?
A: Its value is 22.1% (inactive).

Q: Which “activity change, negative = inhibition” value does the source give for `O=C(CN1C(=O)NC(c2ccccc2Cl)C2=C1COC2=O)Nc1ccc(F)c(Cl)c1` (centres undefined) here?
A: Its value is 2.9% (inactive).

Q: How did the “activity change, negative = inhibition” value turn out when `COc1ccc(CN2CCNc3cnc(Nc4ccccc4)cc3C2)cn1` was run?
A: Its value is 15% [at 57.5 µM] (inactive).

Q: `Cc1noc([C@@H](C)NC(=O)Nc2cccnc2)c1C(=O)O` was tested. Which “activity change, negative = inhibition” value did it give?
A: The value was 49.7% [at 57.5 µM] (inactive).

Q: With `O=C(CCn1nnc(-c2ccccc2)n1)N1CCCC2(CCNCC2)CC1` as the compound, how does the “activity change, negative = inhibition” value read?
A: The value was -4.15% (inactive).

Q: `CC(C)CCNC1(Cc2cc(CN3CCOCC3)on2)COC1` was tested. Which “activity change, negative = inhibition” value did it give?
A: The value was 8.33% [at 57.5 µM] (inactive).

Q: With `Cc1noc([C@@H]2CNC[C@H]2CO)n1` as the compound, how does the “activity change, negative = inhibition” value read?
A: Its value is 4.3% (inactive).

Q: For `O=C(NCc1cccnc1)[C@@H]1C[C@@H](c2ccc(F)cc2)N(Cc2ccccc2)C1`, which “activity change, negative = inhibition” value is on record?
A: Its value is -0.331% [at 57.5 µM] (inactive).

Q: With `CC1=C[C@@H](CC#N)[C@H](C(C)C)C[C@H]1CC(=O)NC1CC1` as the compound, how does the “activity change, negative = inhibition” value read?
A: The value was -1.03% [at 76.7 µM] (inactive).

Q: Which “activity change, negative = inhibition” value does the source give for `c1cncc(Nc2cc3c(cn2)CN(Cc2ccc4[nH]ccc4c2)CCN3)c1` here?
A: Its value is 1.18% [at 57.5 µM] (inactive).

Q: How did the “activity change, negative = inhibition” value turn out when `COc1ccc(-c2cc(-c3cccc(C(N)=O)c3)cn3cncc23)cc1` was run?
A: The value was 29.1% [at 57.5 µM] (inactive).

Q: `NC(=O)Cc1c[nH]c2ncc(-c3ccc(F)cc3)cc12` was tested. Which “activity change, negative = inhibition” value did it give?
A: Its value is 12.5% [at 76.7 µM] (inactive).

Q: `O=c1c2nc(NCc3ccccc3)ccc2ncn1Cc1ccccn1` was tested. Which “activity change, negative = inhibition” value did it give?
A: Its value is 18.9% [at 57.5 µM] (inactive).

Q: `CCCS(=O)(=O)N1CCC(Oc2nccnc2N2CCOCC2)C1` (centres undefined) was tested. Which “activity change, negative = inhibition” value did it give?
A: The value was 5.44% (inactive).
